The record followed here is PubChem BioAssay (NCI).

This is part of a sample that, as a whole, favours compounds with a hit. Of some 79,000 tested, about 15% had one in any assay. Values without a mark were called inactive. Active and inactive are the calls of the source. No stated cut-off is given here; in the data, active means growth inhibition above about 70%; inactive means the rest.

Test [1] in a line: NCI Yeast Anticancer Drug Screen. Data for the rad50 strain (AID 155).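 Further: 0% = growth of vehicle-only cultures of the same strain.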 As to conditions: S. cerevisiae rad50 strain growth inhibition, stronger effect = higher value. In outline:
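Genetically altered yeast (DNA repair pathway); compound treatment; growth inhibition vs vehicle ctrl.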

A short description of test [2]: NCI Yeast Anticancer Drug Screen. Data for the mec2-1 strain (AID 157). Particulars: S. cerevisiae mec2-1 strain, stronger effect = higher value. In outline: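 Cells of the genetically defined mec2-1 yeast strain are incubated with test compound. Inhibition of growth is calculated against vehicle-treated controls.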
Test [3] is described as follows: NCI Yeast Anticancer Drug Screen. Data for the sgs1 mgt1 strain (AID 161).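 Further: 0% = growth of cultures given vehicle only.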 As to conditions: S. cerevisiae sgs1 mgt1 strain, stronger effect = higher value. A digest of the protocol: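 Read-out: growth inhibition vs vehicle controls. Cells: mutant yeast strain deficient in DNA damage repair.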
Test [4] in a line: NCI Yeast Anticancer Drug Screen. Data for the cln2 rad14 strain (AID 165).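 Further: 0% = growth equal to vehicle treated cultures.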 Particulars: S. cerevisiae cln2 rad14 strain, stronger effect = higher value. In outline:
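The screen exposed genetically defined yeast (cln2 rad14) to test compounds and scored growth inhibition relative to vehicle-treated controls.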

Test [5] can be described thus: NCI Yeast Anticancer Drug Screen. Data for the bub3 strain (AID 167). Particulars: S. cerevisiae bub3 mutant strain, stronger effect = higher value. In outline: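 Yeast carrying a defined mutation is treated with each compound, and growth is compared with that of vehicle-exposed cells to give inhibition.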
Test [6] in a line: NCI Yeast Anticancer Drug Screen. Data for the mlh1 rad18 strain (AID 175). Particulars: S. cerevisiae mlh1 rad18 strain growth inhibition, stronger effect = higher value. In outline: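 Compound-treated yeast growth, normalised to vehicle controls. Strain bears defined DNA repair mutations.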
[7] abbreviates: at 5.0 µM (retest, dose inferred, filed as 0.5).
Setting [8] is: at 50.0 µM (retest, dose inferred, filed as 5.0).

As to `COc1ccc(-c2cc(C(=O)O)c3cccc(C(F)(F)F)c3n2)cc1`, the growth inhibition in test [1] (setting [7]) is 15%; in test [1] (setting [8]) it was 85% (active); in test [1] (at 50.0 µM), 67.9%; in test [2] (setting [7]), 4%; in test [2] (setting [8]), 83% (active); in test [2] (at 50.0 µM), 57.6%. The growth inhibition in test [3] (setting [7]) is 0%; in test [3] (setting [8]), 92% (active); in test [3] (at 50.0 µM), 72.9% (active); in test [4] (setting [7]), 22%; in test [4] (setting [8]), 80% (active); in test [4] (at 50.0 µM), 64.5%. The growth inhibition in test [5] (setting [7]) was 12%; in test [5] (setting [8]), 78% (active); in test [5] (at 50.0 µM), 59%; in test [6] (setting [7]), 17%; in test [6] (setting [8]) it was 96% (active); in test [6] (at 50.0 µM), 89.7% (active).
With `CCCCCCCCCCCCCCCCCCOC(=O)C(N)CCCCN` (configuration not stated), the growth inhibition in test [1] (setting [7]) was 2%; in test [1] (setting [8]), 98% (active); in test [1] (at 50.0 µM), 98.3% (active); in test [2] (setting [7]), -3%; in test [2] (setting [8]) it was 97% (active); in test [2] (at 50.0 µM) it was 98.8% (active). Further, the growth inhibition is 3% in test [3] (setting [7]); 97% (active) in test [3] (setting [8]); 50.5% in test [3] (at 50.0 µM); -7% in test [4] (setting [7]); 87% (active) in test [4] (setting [8]); 96.7% (active) in test [4] (at 50.0 µM). Also, the growth inhibition in test [5] (setting [7]) is -7%; in test [5] (setting [8]), 96% (active); in test [5] (at 50.0 µM) it was 98.2% (active); in test [6] (setting [7]) it was -5%; in test [6] (setting [8]), 96% (active); in test [6] (at 50.0 µM), 98.3% (active).
Turning to `O=S(=O)(OCC#CCOS(=O)(=O)c1ccc(Cl)c(Cl)c1)c1ccc(Cl)c(Cl)c1`, the growth inhibition in test [1] (setting [7]) was -1%; in test [1] (setting [8]), 32%; in test [1] (at 50.0 µM), 28.8%; in test [2] (setting [7]) it was -1%; in test [2] (setting [8]), 41%; in test [2] (at 50.0 µM), 44%. The growth inhibition in test [3] (setting [7]) was -6%; in test [3] (setting [8]) it was 63%; in test [3] (at 50.0 µM), 54.7%; in test [4] (setting [7]) it was 1%; in test [4] (setting [8]) it was 8%; in test [4] (at 50.0 µM) it was 75.2% (active). For the same compound, the growth inhibition is -4% in test [5] (setting [7]); 32% in test [5] (setting [8]); 35.3% in test [5] (at 50.0 µM); 7% in test [6] (setting [7]); 37% in test [6] (setting [8]); 48.2% in test [6] (at 50.0 µM).
Turning to `CC(O)c1cc(-c2ccc(Cl)cc2)nc2ccccc12` (configuration not stated), the growth inhibition is 12% in test [1] (setting [7]); 97% (active) in test [1] (setting [8]); 97.8% (active) in test [1] (at 50.0 µM); 4% in test [2] (setting [7]); 98% (active) in test [2] (setting [8]); 97.2% (active) in test [2] (at 50.0 µM). In addition, the growth inhibition is 6% in test [3] (setting [7]); 98% (active) in test [3] (setting [8]); 98% (active) in test [3] (at 50.0 µM); 14% in test [4] (setting [7]); 98% (active) in test [4] (setting [8]); 97.2% (active) in test [4] (at 50.0 µM). Besides, the growth inhibition in test [5] (setting [7]) was 1%; in test [5] (setting [8]), 98% (active); in test [5] (at 50.0 µM) it was 97.8% (active); in test [6] (setting [7]), -1%; in test [6] (setting [8]), 97% (active); in test [6] (at 50.0 µM), 96.5% (active).
For `COc1cccc(CCCNC(=O)Cc2ccccc2CO)c1`, the growth inhibition was 12% in test [1] (setting [7]); 14% in test [1] (setting [8]); 34.2% in test [1] (at 50.0 µM); 9% in test [2] (setting [7]); 5% in test [2] (setting [8]); -55.1% in test [2] (at 50.0 µM). Besides, the growth inhibition in test [3] (setting [7]) is 9%; in test [3] (setting [8]) it was 12%; in test [3] (at 50.0 µM), -13.8%; in test [4] (setting [7]), 1%; in test [4] (setting [8]), 5%; in test [4] (at 50.0 µM), 7.7%. Besides, the growth inhibition in test [5] (setting [7]) is 11%; in test [5] (setting [8]), 14%; in test [5] (at 50.0 µM), -12.2%; in test [6] (setting [7]), 13%; in test [6] (setting [8]) it was 10%; in test [6] (at 50.0 µM) it was -46.8%.
In the case of `CCN(CC)CCOc1ccc(C=C2c3ccccc3-c3ccccc32)cc1`, the growth inhibition in test [1] (setting [7]) is 98% (active); in test [1] (setting [8]) it was 99% (active); in test [1] (at 50.0 µM), 99.2% (active); in test [2] (setting [7]), 99% (active); in test [2] (setting [8]), 99% (active); in test [2] (at 50.0 µM), 99.2% (active). Also, the growth inhibition in test [3] (setting [7]) was 99% (active); in test [3] (setting [8]), 99% (active); in test [3] (at 50.0 µM) it was 99.3% (active); in test [4] (setting [7]) it was 99% (active); in test [4] (setting [8]), 99% (active); in test [4] (at 50.0 µM), 99.1% (active). The growth inhibition is 99% (active) in test [5] (setting [7]); 99% (active) in test [5] (setting [8]); 99.2% (active) in test [5] (at 50.0 µM); 98% (active) in test [6] (setting [7]); 99% (active) in test [6] (setting [8]); 98.9% (active) in test [6] (at 50.0 µM).
Take `Cn1ncc2c(Nc3cccc(Cl)c3)nc(Nc3cccc(Cl)c3)nc21`: the growth inhibition in test [1] (setting [7]) was 47%; in test [1] (setting [8]), 97% (active); in test [1] (at 50.0 µM) it was 96% (active); in test [2] (setting [7]), 18%; in test [2] (setting [8]), 98% (active); in test [2] (at 50.0 µM) it was 94.2% (active). Besides, the growth inhibition in test [3] (setting [7]) was 27%; in test [3] (setting [8]), 98% (active); in test [3] (at 50.0 µM), 96.2% (active); in test [4] (setting [7]), 11%; in test [4] (setting [8]) it was 97% (active); in test [4] (at 50.0 µM) it was 95.4% (active). In addition, the growth inhibition is -7% in test [5] (setting [7]); 98% (active) in test [5] (setting [8]); 94.2% (active) in test [5] (at 50.0 µM); 32% in test [6] (setting [7]); 97% (active) in test [6] (setting [8]); 95.7% (active) in test [6] (at 50.0 µM).
For the compound `O=Cc1[nH]c(=S)[nH]c(=O)c1Cc1cccc2ccccc12`, the growth inhibition in test [1] (setting [7]) was -8%; in test [1] (setting [8]) it was 96% (active); in test [1] (at 50.0 µM), 97.9% (active); in test [2] (setting [7]), -3%; in test [2] (setting [8]) it was 98% (active); in test [2] (at 50.0 µM) it was 97.8% (active). In addition, the growth inhibition is 11% in test [3] (setting [7]); 99% (active) in test [3] (setting [8]); 98.8% (active) in test [3] (at 50.0 µM); 0% in test [4] (setting [7]); 98% (active) in test [4] (setting [8]); 91.8% (active) in test [4] (at 50.0 µM). Moreover, the growth inhibition was -19% in test [5] (setting [7]); 98% (active) in test [5] (setting [8]); 98% (active) in test [5] (at 50.0 µM); -3% in test [6] (setting [7]); 98% (active) in test [6] (setting [8]); 98.9% (active) in test [6] (at 50.0 µM).
As to `CC#CC#C/C=C1/C=CC(=O)O1`, the growth inhibition in test [1] (setting [7]) is 2%; in test [1] (setting [8]), 80% (active); in test [1] (at 50.0 µM), 27.4%; in test [2] (setting [7]), 3%; in test [2] (setting [8]), 66%; in test [2] (at 50.0 µM), 33.5%. Further, the growth inhibition in test [3] (setting [7]) was 1%; in test [3] (setting [8]), 62%; in test [3] (at 50.0 µM) it was 42.2%; in test [4] (setting [7]), -1%; in test [4] (setting [8]), 26%; in test [4] (at 50.0 µM), -16.8%. Moreover, the growth inhibition in test [5] (setting [7]) is 3%; in test [5] (setting [8]), 59%; in test [5] (at 50.0 µM) it was 13.5%; in test [6] (setting [7]), 0%; in test [6] (setting [8]), 84% (active); in test [6] (at 50.0 µM), 75% (active).
